# Laboratory results reported in PubChem BioAssay.
# Assay: EMT-state selective cytotoxicity in co-culture – imaging, PC-3E GFP, TEM4-18 mCherry, primary screen (AID 1345086);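 also: cells exposed to compound for 72 h before imaging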
# Conditions: PC-3E GFP / TEM4-18 mCherry co-culture, imaging cell counts; measured here: mesenchymal TEM4-18 mCherry cell survival; at 1 µM
row,SMILES,normalised cell number
1,COc1cc(C(=O)NCc2ccc(OCCN(C)C)cc2)cc(OC)c1OC,1.18
2,O=C1c2c(O)cccc2Cc2cccc(O)c21,1.19
3,Cc1ccsc1/C=C/C1=NCCCN1C,1.38
4,CC(CN(C)C)CN1c2ccccc2CCc2ccccc21 (stereo not drawn),1.36
5,C[n+]1cc2c3c(ccc2c2ccc4cc5c(cc4c21)OCO5)OCO3,1.01
6,CCOC(=O)NNc1nncc2ccccc12,0.9
7,CO[C@@]1(NC(=O)C(C(=O)O)c2ccc(O)cc2)C(=O)N2C(C(=O)O)=C(CSc3nnnn3C)CO[C@@H]21 (stereo partly drawn),1.11
8,O=C(O)[C@@H]1[C@H]2C[C@H]3c4[nH]c5ccccc5c4CCN3C[C@@H]2CC[C@@H]1O,0.95
9,CCCc1ncc(C[n+]2ccccc2C)c(N)n1,1.28
10,CCN(CC)C(=O)N1CCN(C)CC1,1.42
11,NC(=O)NC1NC(=O)NC1=O (stereo not drawn),1.11
12,CC(=O)OC(C)C[N+](C)(C)C (stereo not drawn),1.13
13,Nc1ccc(C(=O)O)cc1,1.02
14,C=CCc1ccccc1OCC(O)CNC(C)C (stereo not drawn),1.2
15,Oc1cccc(O)c1,0.95
16,Nc1nccs1,0.98
17,COc1ccc2cc1Oc1ccc(cc1)C[C@H]1c3c(cc4c(c3Oc3cc5c(cc3OC)CCN(C)[C@@H]5C2)OCO4)CCN1C,0.78
18,CCN(CC)CCNC(=O)c1cc(S(C)(=O)=O)ccc1OC,1.16
19,NC(=NCCCCCCN=C(N)/N=C(\N)Nc1ccc(Cl)cc1)/N=C(\N)Nc1ccc(Cl)cc1,0.93
20,Cc1[nH]c(C)c(Cl)c(=O)c1Cl,0.99
21,Cc1ccc(C(=O)c2ccc(CC(=O)O)n2C)cc1,1
22,Cc1ccc(C(C)C)cc2c(C)ccc1-2,0.92
23,CCN(CCCCOC(=O)c1ccc(OC)c(OC)c1)C(C)Cc1ccc(OC)cc1 (stereo not drawn),0.97
